Measurements reported in PubChem BioAssay.
Activity calls are given as the source filed them. Unless noted, no rule for the calls is given here.

Assays:
[1] = anti-His antibody binders, primary screen, artefact control for SMM control protein annotation, biochemical, small-molecule microarray, 635 nm fluorescence (AID 1128); conditions: anti-His Alexa647 antibody binding, higher = more signal;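 also: score merges feature fluorescence with signal-to-noise for each printed compound spot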
[2] = test system: Human papillomavirus type 1a E7 protein (residues 1-88); assay: HPV1a E7 small-molecule binders, primary screen, biochemical, small-molecule microarray, residues 1-88, 635 nm (AID 1129); conditions: small-molecule microarray binding, fluorescence 635 nm; higher = more signal
[3] = molecular target: Focal adhesion kinase 1 (Homo sapiens) (UniProt Q05397); assay: small-molecule microarray binders of FAK, primary screen, biochemical, 635/667 nm fluorescence, BSA, DTT (AID 1130); conditions: PTK2 binding, 635 nm fluorescence, higher = more signal;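 also: composite of spot emission at 667 nm and signal to noise over triplicate slides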
Chain of Focal adhesion kinase 1 (Homo sapiens) (Q05397 whole entry, looked up): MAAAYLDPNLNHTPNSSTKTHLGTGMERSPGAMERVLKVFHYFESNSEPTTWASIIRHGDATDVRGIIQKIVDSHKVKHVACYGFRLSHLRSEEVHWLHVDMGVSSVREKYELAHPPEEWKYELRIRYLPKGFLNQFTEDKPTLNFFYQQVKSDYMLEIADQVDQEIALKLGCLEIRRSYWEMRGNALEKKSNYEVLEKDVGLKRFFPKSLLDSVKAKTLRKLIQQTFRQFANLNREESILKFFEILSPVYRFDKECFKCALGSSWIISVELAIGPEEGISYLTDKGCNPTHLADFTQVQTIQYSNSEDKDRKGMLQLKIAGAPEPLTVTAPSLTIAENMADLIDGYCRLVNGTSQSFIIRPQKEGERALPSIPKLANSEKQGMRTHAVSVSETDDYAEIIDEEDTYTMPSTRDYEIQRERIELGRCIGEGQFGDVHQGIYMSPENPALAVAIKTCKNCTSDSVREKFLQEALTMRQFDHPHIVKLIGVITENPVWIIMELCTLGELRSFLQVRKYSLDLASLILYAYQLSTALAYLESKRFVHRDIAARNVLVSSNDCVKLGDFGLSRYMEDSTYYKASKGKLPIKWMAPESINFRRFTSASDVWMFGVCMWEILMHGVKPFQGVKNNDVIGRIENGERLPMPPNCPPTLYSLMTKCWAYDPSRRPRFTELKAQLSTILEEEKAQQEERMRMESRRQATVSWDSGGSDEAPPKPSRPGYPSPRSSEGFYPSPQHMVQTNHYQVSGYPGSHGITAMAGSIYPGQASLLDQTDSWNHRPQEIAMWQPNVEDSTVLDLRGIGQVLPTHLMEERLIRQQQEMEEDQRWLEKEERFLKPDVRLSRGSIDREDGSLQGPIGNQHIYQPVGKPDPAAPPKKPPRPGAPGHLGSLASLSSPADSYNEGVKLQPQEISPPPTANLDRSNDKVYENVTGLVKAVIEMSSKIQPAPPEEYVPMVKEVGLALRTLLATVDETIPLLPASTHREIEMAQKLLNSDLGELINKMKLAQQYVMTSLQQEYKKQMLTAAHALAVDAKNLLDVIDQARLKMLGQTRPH

[4] = test system: Fibrinogen (Alexa647-labelled); assay: fibrinogen binders on compound microarrays, profiling panel, artefact control for SMM control-protein annotation, biochemical, small-molecule microarray, 635/667 nm fluorescence (AID 1131); conditions: fibrinogen-A647 binding fluorescence, higher = more signal;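 also: z-score merges 667 nm fluorescence with per-spot signal-to-noise over triplicate slides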
[5] = molecular target: Follistatin (Homo sapiens) (UniProt P19883); assay: follistatin binders on small-molecule microarrays, primary screen, biochemical, small-molecule microarray, 635/667 nm fluorescence (AID 1132); conditions: FST binding, 635 nm fluorescence, higher = more signal
Chain of Follistatin (Homo sapiens) (P19883 whole entry, looked up): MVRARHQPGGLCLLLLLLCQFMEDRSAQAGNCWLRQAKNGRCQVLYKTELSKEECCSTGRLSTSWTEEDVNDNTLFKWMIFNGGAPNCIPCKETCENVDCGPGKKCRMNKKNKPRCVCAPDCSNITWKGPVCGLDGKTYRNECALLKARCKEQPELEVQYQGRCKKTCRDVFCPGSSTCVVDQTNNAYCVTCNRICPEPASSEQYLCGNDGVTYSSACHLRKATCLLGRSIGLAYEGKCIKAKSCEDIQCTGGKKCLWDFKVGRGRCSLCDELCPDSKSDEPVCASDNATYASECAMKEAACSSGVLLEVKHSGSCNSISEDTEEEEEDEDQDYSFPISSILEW

[6] = molecular target: Fibroblast growth factor 2 (Homo sapiens) (UniProt P09038); assay: FGF2 binders on small-molecule microarrays, primary screen, biochemical, small-molecule microarray, 635/667 nm fluorescence (AID 1133); conditions: small-molecule microarray binding, FGF2, fluorescence 635/667; higher = more signal
Chain of Fibroblast growth factor 2 (Homo sapiens) (P09038 whole entry, looked up): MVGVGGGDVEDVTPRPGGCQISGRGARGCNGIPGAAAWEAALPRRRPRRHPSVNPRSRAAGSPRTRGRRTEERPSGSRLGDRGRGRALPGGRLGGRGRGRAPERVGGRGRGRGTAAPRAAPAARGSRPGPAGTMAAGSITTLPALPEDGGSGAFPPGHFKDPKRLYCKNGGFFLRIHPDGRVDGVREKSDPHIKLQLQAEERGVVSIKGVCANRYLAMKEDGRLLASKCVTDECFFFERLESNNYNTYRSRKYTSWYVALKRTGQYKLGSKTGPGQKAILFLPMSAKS

[7] = mitochondrial membrane potential change in A549 cells, profiling panel, cell-based, JC-1 fluorescence, basal, 24 h, 100 nL (AID 1138); conditions: higher = more signal;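 also: A549 lung adenocarcinoma cells under basal conditions with no added stimulus; test concentration not given here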
Lefty1 = Lefty1 binders on small-molecule microarrays, primary screen, biochemical, small-molecule microarray, 635/667 nm fluorescence (AID 1139); conditions: small-molecule microarray binding, fluorescence 635/667; higher = more signal
[8] = test system: wheat germ agglutinin (Triticum aestivum), Alexa647-labelled; assay: wheat germ agglutinin binders on compound microarrays, profiling panel, artefact control for SMM control-protein annotation, biochemical, small-molecule microarray, 635/667 nm fluorescence (AID 1140); conditions: WGA-A647 binding, 635 nm fluorescence, higher = more signal;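 also: score merges 667 nm feature emission with signal to noise over triplicate slides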
[9] = molecular target: Luciferin 4-monooxygenase (Photinus pyralis) (UniProt P08659); assay: firefly luciferase enzyme inhibitors, primary screen, biochemical, luminescence, purified enzyme, 2006 set (AID 1141); conditions: SteadyGlo luminescence, 30 min, higher = more signal, called active from +8 up or from −8 down;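 also: cell-free assay with purified firefly luciferase at 100 ng per well in PBS; test concentration not given here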
Chain of Luciferin 4-monooxygenase (Photinus pyralis) (P08659 whole entry, looked up): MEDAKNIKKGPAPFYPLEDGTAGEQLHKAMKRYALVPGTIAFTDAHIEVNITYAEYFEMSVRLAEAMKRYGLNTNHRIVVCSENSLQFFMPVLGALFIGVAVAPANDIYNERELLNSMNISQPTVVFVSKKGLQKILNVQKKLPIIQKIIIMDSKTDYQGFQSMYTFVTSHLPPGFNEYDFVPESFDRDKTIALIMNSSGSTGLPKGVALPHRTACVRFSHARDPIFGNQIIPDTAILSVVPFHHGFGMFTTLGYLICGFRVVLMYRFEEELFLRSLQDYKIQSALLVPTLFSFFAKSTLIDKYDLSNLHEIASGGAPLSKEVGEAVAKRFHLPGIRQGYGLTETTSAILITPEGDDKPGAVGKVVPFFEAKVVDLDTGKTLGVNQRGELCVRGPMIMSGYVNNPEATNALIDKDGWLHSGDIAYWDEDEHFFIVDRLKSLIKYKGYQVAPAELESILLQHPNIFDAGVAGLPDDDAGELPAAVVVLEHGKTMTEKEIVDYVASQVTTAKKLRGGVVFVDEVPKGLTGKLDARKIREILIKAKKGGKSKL

[10] = test system: Wnt5a (protein binding on small-molecule microarray); assay: Wnt5a binders on small-molecule microarray, primary screen, biophysical, 635/667 nm fluorescence (AID 1142); conditions: 635 nm fluorescence, higher = more signal;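 also: fluorescence read at 667 nm with signal to noise per printed feature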
[11] = cell viability in Huh7 cells, primary screen, cytotoxicity control for HCV replication inhibitor project, CellTiter-Glo luminescence, basal, 48 h (AID 1143); conditions: Huh7 HCV replicon, higher = more signal, called active from +8 up or from −8 down;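 also: Huh7 hepatoma cells carrying a hepatitis C replication reporter with no stimulus; test concentration not given here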
[12] = P. aeruginosa biofilm formation inhibitors, primary screen, PAO1 strain, BacTiter-Glo luminescence, LB-PBS (AID 1144); conditions: 12 h, higher = more signal
[13] = CREB reporter modulators without forskolin, primary screen, cell-based, PC12, CRE-LacZ reporter, unstimulated (AID 1145); conditions: no forskolin, luminescence, 4.5 h, higher = more signal, called active from +8 up or from −8 down
[14] = CREB reporter modulators under forskolin, primary screen, cell-based, PC12, CRE-LacZ reporter, forskolin-stimulated (AID 1146); conditions: luminescence, 4.5 h, higher = more signal, called active from +8 up or from −8 down;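 also: PC12 cells with 6xCRE LacZ reporter stimulated by forskolin 10 µM; beta-galactosidase reporter signal reflecting CREB driven transcription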
[15] = molecular target: Streptavidin (Streptomyces avidinii) (UniProt P22629); assay: streptavidin binders on small-molecule microarray, primary screen, artefact control for SMM compound annotation, biophysical, 635/667 nm fluorescence (AID 1147); conditions: streptavidin binding, higher = more signal;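 also: signal reflects streptavidin binding to arrayed compounds as a control protein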
Chain of Streptavidin (Streptomyces avidinii) (P22629 whole entry, looked up): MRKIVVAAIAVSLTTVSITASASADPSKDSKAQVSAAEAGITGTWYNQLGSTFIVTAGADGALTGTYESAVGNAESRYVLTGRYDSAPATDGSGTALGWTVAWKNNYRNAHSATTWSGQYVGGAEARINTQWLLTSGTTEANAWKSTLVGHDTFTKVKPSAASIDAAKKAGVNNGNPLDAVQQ

[16] = small-molecule binders of probe aInhba, primary screen, biochemical, small-molecule microarray, 635/667 nm fluorescence (AID 1148); conditions: higher = more signal;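 also: score merges 667nm spot fluorescence with signal-to-noise for antibody binding to printed compounds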
Torsin-1A (Homo sapiens) [17] = molecular target: Torsin-1A (Homo sapiens) (UniProt O14656); assay: torsin A binders from cell lysate, primary screen, small-molecule microarray, wild-type, 635/667 nm (AID 1149); conditions: COS7 hTOR1A-WT lysate, 635 nm fluorescence, higher = more signal
Chain of Torsin-1A (Homo sapiens) (O14656 whole entry, looked up): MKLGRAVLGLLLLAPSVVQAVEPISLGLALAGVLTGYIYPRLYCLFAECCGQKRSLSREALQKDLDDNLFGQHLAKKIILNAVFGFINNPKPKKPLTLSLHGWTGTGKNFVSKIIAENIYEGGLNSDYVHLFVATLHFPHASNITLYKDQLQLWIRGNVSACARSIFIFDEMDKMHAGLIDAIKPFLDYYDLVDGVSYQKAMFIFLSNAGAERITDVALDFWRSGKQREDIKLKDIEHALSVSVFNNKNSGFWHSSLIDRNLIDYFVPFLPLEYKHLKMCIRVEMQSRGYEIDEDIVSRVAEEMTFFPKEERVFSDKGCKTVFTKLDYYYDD

Torsin-1A (Homo sapiens) [18] = molecular target: Torsin-1A (Homo sapiens) (UniProt O14656); assay: small-molecule binders of mutant TOR1A in lysate, primary screen, cell lysate, small-molecule microarray, COS7 lysate, 635/667 nm fluorescence (AID 1150); conditions: COS7 hTOR1A mutant lysate, 635 nm fluorescence, higher = more signal;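 also: score pools 667 nm emission and signal to noise measuring lysate protein binding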
[19] = test system: Sonic hedgehog protein (Shh); assay: small-molecule binders of Shh protein, primary screen, biochemical, small-molecule microarray, 635/667 nm fluorescence (AID 1151); conditions: small-molecule microarray binding, 635 nm fluorescence; higher = more signal;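 also: Shh protein binding to compounds spotted on small-molecule microarray slides; score combines spot fluorescence intensity with signal-to-noise across triplicate slides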

SMILES | composite z-score [1] | composite z-score [2] | composite z-score [3] | composite z-score [4] | composite z-score [5] | composite z-score [6] | z-score [7] | composite z-score (Lefty1) | composite z-score [8] | z-score [9] | composite z-score [10] | z-score [11] | z-score [12] | z-score [13] | z-score [14] | composite z-score [15] | composite z-score [16] | composite z-score (Torsin-1A (Homo sapiens) [17]) | composite z-score (Torsin-1A (Homo sapiens) [18]) | composite z-score [19]
COC(=O)[C@@]1(Cc2ccc(OC)cc2)[C@H]2c3cc(C(=O)N4CCCC4)n(Cc4ccsc4Br)c3C[C@H]2CN1C(=O)c1ccccc1 | 0.198 | 1.12 | 0.565 | -0.152 | 0.073 | -0.88 | -0.404 | -0.402 | 0.604 | -0.777 (inactive) | 0.0185 | -3.29 (inactive) | 0.674 (inactive) | 1.72 (inactive) | 46.9 (active) | 0.161 | 0.19 | -0.34 | 0.185 | -0.658
COc1cc2c(cc1OC)CN(C(=O)[C@H]1[C@@H]3C(=O)O[C@@H](c4ccccc4)[C@@H](c4ccccc4)N3[C@@H](c3ccc(O)cc3)[C@]13C(=O)Nc1ccc(C#CC4=CCCCC4)cc13)CC2 | 2.11 | 1.19 | -0.0164 | 0.666 | 1.22 | 0.86 | 0.0961 | 1.2 | 1.12 | -1.1 (inactive) | 0.657 | -2.62 (inactive) | -0.693 (inactive) | -0.375 (inactive) | -0.267 (inactive) | 1.45 | 0.288 | 0.302 | 0.454 | 1.07
C=CCOC(=O)[C@H]1[C@@H]2C(=O)O[C@@H](c3ccccc3)[C@@H](c3ccccc3)N2[C@@H](c2ccc(OCCOC(=O)[C@H]3C[C@H]4C(=O)N5CCC[C@H]5C(=O)N4[C@H]3c3ccc(O)cc3)cc2)[C@]12C(=O)Nc1ccc(I)cc12 | 2.88 | 1.23 | -0.0378 | 0.396 | 1.47 | 1.6 | -0.87 | 1.54 | 1.66 | 0.269 (inactive) | 1.61 | -2.04 (inactive) | 1.03 (inactive) | 0.0043 (inactive) | 0.803 (inactive) | 1.93 | 1.3 | 2.59 | 2.65 | 2.04
CCCC#C[Si](O[C@H](CC)c1cn([C@H](CO)Cc2ccccc2)nn1)(C(C)C)C(C)C | 0.236 | 0.842 | 0.249 | 0.892 | 0.963 | 0.344 | 0.175 | 0.41 | 0.0686 | -0.453 (inactive) | 0.998 | -0.727 (inactive) | -0.259 (inactive) | -0.388 (inactive) | -0.0711 (inactive) | 0.949 | -0.128 | 0.402 | 0.511 | 0.482
CC(CO)N1C(=O)[C@@H]2C3C(=O)OCCC/C=C\[C@H]3OC23C=CCN(c2ccc4ccccc4c2)C(=O)[C@@H]13 (stereo not given in full) | 0.339 | -0.351 | -0.363 | 0.167 | -0.382 | -0.865 | 0.45 | -0.632 | 0.0312 | -0.846 (inactive) | -0.632 | 0.645 (inactive) | -1.02 (inactive) | -0.0737 (inactive) | 0.156 (inactive) | -0.342 | -0.0719 | -1.72 | -1.03 | -0.256
CCCC[C@@H]1C[C@H]1[C@@H](NC(=O)c1ccco1)c1ccc(C(=O)OC)cc1 | -0.499 | 0.149 | 0.214 | 0.0507 | -0.943 | -1.42 | -0.814 | -0.431 | 0.586 | 1.94 (inactive) | -0.195 | -1.88 (inactive) | -0.333 (inactive) | 0.0075 (inactive) | 1.58 (inactive) | 0.564 | -0.154 | -0.708 | -0.319 | -1.47
OC([C@@H]1CC(c2ccccc2)=NO1)[C@H]1CC(c2ccccc2)=NO1 (stereo not given in full) | 0.176 | -0.236 | -0.141 | 0.0985 | 0.0914 | 0.128 | -0.0913 | 0.484 | -0.259 | -1.46 (inactive) | 0.0286 | -0.263 (inactive) | -0.00202 (inactive) | 2.31 (inactive) | -0.487 (inactive) | 0.133 | 0.027 | 0.0801 | -0.174 | 0.394
CCCCN1CC=CC23O[C@@H]4/C=C\CCC(C)OC(=O)C4[C@H]2C(=O)N(CCCCCO)[C@@H]3C1=O (stereo not given in full) | -0.383 | -0.69 | -0.883 | -0.773 | -1.13 | -0.781 | -0.175 | -0.234 | -0.245 | 0.762 (inactive) | -0.612 | 0.0396 (inactive) | -0.398 (inactive) | 0.191 (inactive) | -0.0864 (inactive) | -1.24 | -0.246 | -1.6 | -1.78 | -0.0223
C=CCNC(=O)[C@@H]1[C@H]2C(=O)O[C@H](c3ccccc3)[C@H](c3ccccc3)N2[C@H](c2ccc(OCCO)cc2)[C@@]12C(=O)Nc1ccc(C#CCCO)cc12 | 2.72 | 1.19 | 1.17 | 0.979 | 1.16 | 1.68 | 0.103 | 1.52 | 0.687 | -0.947 (inactive) | 0.847 | -0.625 (inactive) | -0.796 (inactive) | -0.141 (inactive) | -0.118 (inactive) | 1.6 | 1.15 | 1.26 | 1.17 | 1.59
C#CCN(Cc1ccccc1Br)C(/C=C/c1ccccc1)CO (stereo not given) | 0.448 | -0.265 | -0.102 | -0.171 | -0.523 | 0.774 | -1.01 | 0.0437 | -0.618 | 0.0615 (inactive) | -0.15 | -4.79 (inactive) | 0.825 (inactive) | 5.19 (inactive) | -1.04 (inactive) | -0.175 | -0.283 | 0.0428 | -0.653 | -0.0683
